Of roughly 7,900 targets only a part is listed; those with a hit were picked by preference. About 0.6% of all pairs of compound and target were hits.
Legend:
Assay in all cases: log2 fold change, soluble protein after heating vs DMSO (PISA); higher = thermal stabilisation; K562 cells, 10 uM, 30 min; active = over 0.2 and 3.5 SD of the protein, either way, in both replicates (recomputed)
saracatinib = compound: CN1CCN(CCOc2cc(OC3CCOCC3)c3c(Nc4c(Cl)ccc5c4OCO5)ncnc3c2)CC1 [saracatinib]
Method in brief: (§1)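 Soluble protein was quantified by TMTpro 16plex LC-MS/MS after channel sums were equalised. It was obtained as the supernatant after 21,000xg for 90 min from pooled aliquots of K562 cells (2×10^6 cells/mL, 10 μM compound, 30 min) heated for 3 min across 48°C-58°C and extracted in PBS with 0.5% NP-40 at 4°C. Thermal stability values are relative to control samples and come from duplicates. They are given as log2 fold changes.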

sotrastaurin = compound: CN1CCN(c2nc(C3=C(c4c[nH]c5ccccc45)C(=O)NC3=O)c3ccccc3n2)CC1 [sotrastaurin]
Method in brief: as §1

alvocidib = compound: CN1CC[C@H](c2c(O)cc(O)c3c(=O)cc(-c4ccccc4Cl)oc23)[C@H](O)C1 [alvocidib]
Method in brief: as §1

Tubastatin A = compound: CN1CCc2c(c3ccccc3n2Cc2ccc(C(=O)NO)cc2)C1 [Tubastatin A]
Method in brief: as §1

[1] = compound: CNC(=O)C1=CC=CC=C1NC2=NC(=NC=C2Cl)NC3=C(C=C(C=C3)N4CCOCC4)OC
Method in brief: as §1

defactinib = compound: CNC(=O)c1ccc(Nc2ncc(C(F)(F)F)c(NCc3nccnc3N(C)S(C)(=O)=O)n2)cc1 [defactinib]
Method in brief: as §1

rucaparib = compound: CNCc1ccc(-c2[nH]c3cc(F)cc4c3c2CCNC4=O)cc1 [rucaparib]
Method in brief: as §1

[2] = compound: CNc1nc(-c2ccc3c(N)n[nH]c3c2)cc(N2C[C@@H](C(=O)NC3CCCCC3)CC[C@H]2C)n1
Method in brief: as §1

encorafenib = compound: COC(=O)N[C@@H](C)CNc1nccc(-c2cn(C(C)C)nc2-c2cc(Cl)cc(NS(C)(=O)=O)c2F)n1 [encorafenib]
Method in brief: as §1

[3] = compound: COC(=O)[C@H](CCSC)NC(=O)C1=C(C=C(C=C1)NC[C@H](CS)N)C2=CC=CC=C2
Method in brief: as §1

Measured: log2 fold change

CRYM-AS1 (UniProt A6NIL9)
inactive: saracatinib -0.092 | sotrastaurin -0.041 | alvocidib 0.063 | Tubastatin A 0.119 | [1] -0.347 | defactinib -0.065 | rucaparib -0.356 | [2] 0.103 | encorafenib 0.024 | [3] -0.078

CRLS1 (UniProt Q9UJA2)
Sequence of UniProt Q9UJA2 (Q9UJA2 whole entry, looked up): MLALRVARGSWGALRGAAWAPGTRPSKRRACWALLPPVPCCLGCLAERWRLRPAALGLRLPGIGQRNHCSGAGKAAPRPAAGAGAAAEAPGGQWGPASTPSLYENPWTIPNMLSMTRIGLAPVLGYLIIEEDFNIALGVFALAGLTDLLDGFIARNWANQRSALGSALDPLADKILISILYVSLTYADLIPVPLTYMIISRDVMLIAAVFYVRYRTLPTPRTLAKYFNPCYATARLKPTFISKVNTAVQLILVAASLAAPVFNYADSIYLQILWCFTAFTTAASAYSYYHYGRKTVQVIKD
inactive: saracatinib 0.144 | sotrastaurin -0.282 | alvocidib 0.02 | Tubastatin A -0.079 | [1] 0.043 | defactinib -0.088 | rucaparib -0.088 | [2] -0.052 | encorafenib 0.004 | [3] 0.067

CLCN3 (UniProt P51790)
inactive: saracatinib 0 | sotrastaurin 0.021 | alvocidib -0.048 | Tubastatin A -0.14 | [1] 0.019 | defactinib 0.004 | rucaparib -0.055 | [2] -0.057 | encorafenib 0.021 | [3] -0.06

CIR1 (UniProt Q86X95)
inactive: saracatinib -0.02 | sotrastaurin -0.039 | alvocidib 0.256 | Tubastatin A 0.078 | [1] -0.061 | defactinib 0.418 | rucaparib 0.102 | [2] 0.057 | encorafenib 0.04 | [3] 0.207

CHP1 (UniProt Q99653)
Sequence of UniProt Q99653 (Q99653 whole entry, looked up): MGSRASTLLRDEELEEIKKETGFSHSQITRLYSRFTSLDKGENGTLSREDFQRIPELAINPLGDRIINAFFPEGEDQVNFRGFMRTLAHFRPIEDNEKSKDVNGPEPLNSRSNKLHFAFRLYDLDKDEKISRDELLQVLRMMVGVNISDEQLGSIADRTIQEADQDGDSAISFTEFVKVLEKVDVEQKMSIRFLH
inactive: saracatinib -0.09 | sotrastaurin 0.068 | alvocidib -0.046 | Tubastatin A 0.041 | [1] 0.085 | defactinib -0.006 | rucaparib 0.068 | [2] -0.219 | encorafenib -0.016 | [3] 0.021

C16orf58 (UniProt Q96GQ5)
inactive: saracatinib 0.042 | sotrastaurin 0.04 | alvocidib -0.032 | Tubastatin A -0.003 | [1] -0.005 | defactinib -0.031 | rucaparib -0.012 | [2] -0.063 | encorafenib 0.051 | [3] -0.02

C19orf54 (UniProt Q5BKX5)
inactive: saracatinib 0.049 | sotrastaurin -0.221 | alvocidib 0.178 | Tubastatin A 0.092 | [1] 0.002 | defactinib -0.136 | rucaparib 0.255 | [2] -0.108 | encorafenib 0.005 | [3] -0.031

CDK5 (UniProt Q00535)
inactive: saracatinib -0.008 | sotrastaurin 0.094 | alvocidib 0.142 | Tubastatin A -0.013 | [1] 0.029 | defactinib 0.143 | rucaparib 0.05 | [2] 0.006 | encorafenib 0.049 | [3] -0.042

CCNK isoform 4 (UniProt O75909)
inactive: saracatinib -0.072 | sotrastaurin 0.135 | alvocidib 0.022 | Tubastatin A 0.057 | [1] -0.147 | defactinib 0.043 | rucaparib 0.066 | [2] -0.019 | encorafenib 0.029 | [3] 0.003

CDC42BPA isoform 6 (UniProt Q5VT25)
inactive: saracatinib -0.093 | Tubastatin A 0.022 | [1] -0.037 | defactinib -0.183 | rucaparib 0.088 | [2] -0.031 | encorafenib 0.06 | [3] -0.064
active: sotrastaurin -0.47 | alvocidib -0.688

COX15 (UniProt Q7KZN9)
inactive: saracatinib 0.071 | sotrastaurin 0.004 | alvocidib -0.015 | Tubastatin A -0.009 | [1] -0.008 | defactinib -0.003 | [2] -0.017 | encorafenib 0.023 | [3] 0.002
active: rucaparib -0.236

C9orf64 (UniProt Q5T6V5)
Sequence of UniProt Q5T6V5 (Q5T6V5 whole entry, looked up): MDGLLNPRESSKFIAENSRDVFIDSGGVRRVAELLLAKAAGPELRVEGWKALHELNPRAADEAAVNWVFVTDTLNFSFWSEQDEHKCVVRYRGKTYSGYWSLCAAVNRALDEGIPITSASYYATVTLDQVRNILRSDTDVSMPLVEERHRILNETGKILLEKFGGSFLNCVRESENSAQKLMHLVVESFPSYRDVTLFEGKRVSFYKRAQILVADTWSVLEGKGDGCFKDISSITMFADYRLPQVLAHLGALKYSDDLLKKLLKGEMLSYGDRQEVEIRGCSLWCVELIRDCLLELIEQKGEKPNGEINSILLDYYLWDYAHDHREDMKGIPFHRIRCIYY
active: rucaparib 0.377
inactive: saracatinib -0.053 | sotrastaurin -0.124 | alvocidib -0.177 | Tubastatin A 0.036 | [1] -0.04 | defactinib -0.067 | [2] -0.018 | encorafenib 0.047 | [3] 0.016

CHKA (UniProt P35790)
Sequence of UniProt P35790 (P35790 whole entry, looked up): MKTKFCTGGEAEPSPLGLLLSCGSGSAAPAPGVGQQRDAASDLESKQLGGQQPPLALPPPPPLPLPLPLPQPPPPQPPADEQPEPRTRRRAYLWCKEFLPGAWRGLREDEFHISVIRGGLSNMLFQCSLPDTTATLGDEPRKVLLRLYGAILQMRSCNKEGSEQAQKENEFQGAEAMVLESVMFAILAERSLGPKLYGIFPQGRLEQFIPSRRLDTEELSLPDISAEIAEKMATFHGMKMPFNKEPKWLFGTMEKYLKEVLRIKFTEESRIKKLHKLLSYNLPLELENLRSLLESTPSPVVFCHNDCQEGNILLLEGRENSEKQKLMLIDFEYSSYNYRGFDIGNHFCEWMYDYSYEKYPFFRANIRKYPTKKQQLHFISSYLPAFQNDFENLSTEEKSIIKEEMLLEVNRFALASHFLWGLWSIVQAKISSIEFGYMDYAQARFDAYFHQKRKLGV
inactive: saracatinib 0.028 | sotrastaurin 0.107 | alvocidib 0.064 | Tubastatin A 0.148 | [1] -0.033 | defactinib 0.006 | rucaparib 0.046 | [2] -0.027 | encorafenib -0.107 | [3] 0.056

CSTF3 (UniProt Q12996)
Sequence of UniProt Q12996 (Q12996 whole entry, looked up): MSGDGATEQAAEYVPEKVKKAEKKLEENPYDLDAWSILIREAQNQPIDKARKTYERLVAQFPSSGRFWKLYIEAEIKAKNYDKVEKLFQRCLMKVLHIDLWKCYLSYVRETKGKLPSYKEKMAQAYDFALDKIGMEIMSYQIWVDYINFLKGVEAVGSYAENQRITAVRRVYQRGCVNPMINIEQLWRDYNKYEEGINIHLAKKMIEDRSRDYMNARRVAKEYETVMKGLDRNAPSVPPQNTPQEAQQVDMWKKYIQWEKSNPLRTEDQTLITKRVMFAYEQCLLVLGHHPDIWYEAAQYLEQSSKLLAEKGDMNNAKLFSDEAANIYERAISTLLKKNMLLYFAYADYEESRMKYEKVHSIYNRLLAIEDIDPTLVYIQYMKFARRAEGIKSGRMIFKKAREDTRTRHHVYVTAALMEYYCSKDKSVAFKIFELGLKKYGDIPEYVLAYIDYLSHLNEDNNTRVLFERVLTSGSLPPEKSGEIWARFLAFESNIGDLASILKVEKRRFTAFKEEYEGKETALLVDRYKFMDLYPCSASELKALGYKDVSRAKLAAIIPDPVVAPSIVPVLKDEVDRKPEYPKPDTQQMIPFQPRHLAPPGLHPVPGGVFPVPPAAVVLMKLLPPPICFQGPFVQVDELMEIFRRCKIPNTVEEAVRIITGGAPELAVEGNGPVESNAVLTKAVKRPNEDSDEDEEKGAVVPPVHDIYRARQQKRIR
inactive: saracatinib 0.001 | sotrastaurin 0.045 | alvocidib 0.078 | Tubastatin A -0.08 | [1] 0.043 | defactinib 0.173 | rucaparib 0.088 | [2] -0.051 | encorafenib -0.022 | [3] 0.002

COX5A (UniProt P20674)
Sequence of UniProt P20674 (P20674 whole entry, looked up): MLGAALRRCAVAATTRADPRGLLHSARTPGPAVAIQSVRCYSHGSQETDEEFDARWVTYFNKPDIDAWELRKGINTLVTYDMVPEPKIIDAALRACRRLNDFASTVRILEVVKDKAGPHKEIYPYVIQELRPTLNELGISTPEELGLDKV
inactive: saracatinib -0.063 | sotrastaurin 0.025 | alvocidib -0.063 | Tubastatin A -0.015 | [1] 0.043 | defactinib -0.016 | rucaparib 0.011 | [2] 0.007 | encorafenib -0.036 | [3] 0.11

C19orf53 (UniProt Q9UNZ5)
inactive: saracatinib -0.069 | sotrastaurin -0.03 | alvocidib 0.33 | Tubastatin A 0.129 | [1] 0.155 | defactinib 0.296 | rucaparib 0.257 | [2] 0.053 | encorafenib 0.136 | [3] 0.036

CHAC2 (UniProt Q8WUX2)
Sequence of UniProt Q8WUX2 (Q8WUX2 whole entry, looked up): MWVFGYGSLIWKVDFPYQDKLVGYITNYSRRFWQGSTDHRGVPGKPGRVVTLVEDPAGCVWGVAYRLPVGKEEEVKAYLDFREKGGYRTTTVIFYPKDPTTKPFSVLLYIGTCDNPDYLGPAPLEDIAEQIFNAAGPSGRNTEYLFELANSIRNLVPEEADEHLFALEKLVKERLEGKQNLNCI
inactive: saracatinib -0.016 | sotrastaurin -0.028 | alvocidib -0.075 | Tubastatin A -0.02 | [1] -0.02 | defactinib -0.07 | rucaparib 0.122 | [2] -0.05 | encorafenib 0.237 | [3] 0.025

CIZ1 (UniProt Q9ULV3)
Sequence of UniProt Q9ULV3 (Q9ULV3 whole entry, looked up): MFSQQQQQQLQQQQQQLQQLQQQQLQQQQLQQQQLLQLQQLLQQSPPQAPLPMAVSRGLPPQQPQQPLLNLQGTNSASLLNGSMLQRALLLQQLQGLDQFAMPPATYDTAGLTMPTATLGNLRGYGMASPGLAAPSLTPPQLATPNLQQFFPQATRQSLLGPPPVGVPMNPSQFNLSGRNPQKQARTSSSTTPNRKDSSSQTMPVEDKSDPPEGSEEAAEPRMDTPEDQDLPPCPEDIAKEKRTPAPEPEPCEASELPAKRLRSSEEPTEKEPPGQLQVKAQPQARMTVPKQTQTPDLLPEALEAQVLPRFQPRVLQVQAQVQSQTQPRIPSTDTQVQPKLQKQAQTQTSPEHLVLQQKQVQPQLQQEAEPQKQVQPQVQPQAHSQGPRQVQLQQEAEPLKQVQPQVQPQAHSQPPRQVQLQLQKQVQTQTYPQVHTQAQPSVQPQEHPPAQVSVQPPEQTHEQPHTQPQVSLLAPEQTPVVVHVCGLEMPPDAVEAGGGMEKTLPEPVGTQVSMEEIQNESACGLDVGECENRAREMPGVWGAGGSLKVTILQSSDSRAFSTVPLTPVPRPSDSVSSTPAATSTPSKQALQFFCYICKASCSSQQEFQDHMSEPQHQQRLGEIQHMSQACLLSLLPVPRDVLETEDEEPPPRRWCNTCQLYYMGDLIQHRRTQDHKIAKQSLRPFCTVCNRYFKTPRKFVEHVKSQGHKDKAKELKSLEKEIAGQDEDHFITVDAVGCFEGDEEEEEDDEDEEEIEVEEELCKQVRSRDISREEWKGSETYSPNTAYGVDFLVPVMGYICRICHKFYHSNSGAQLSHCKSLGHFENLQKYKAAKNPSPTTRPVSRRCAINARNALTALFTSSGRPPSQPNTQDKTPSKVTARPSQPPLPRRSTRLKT
inactive: saracatinib 0.046 | sotrastaurin -0.075 | alvocidib -0.074 | Tubastatin A 0.102 | [1] -0.11 | defactinib -0.117 | rucaparib 0.027 | [2] -0.109 | encorafenib -0.038 | [3] -0.001

CNOT7 (UniProt Q9UIV1)
Sequence of UniProt Q9UIV1 (Q9UIV1 whole entry, looked up): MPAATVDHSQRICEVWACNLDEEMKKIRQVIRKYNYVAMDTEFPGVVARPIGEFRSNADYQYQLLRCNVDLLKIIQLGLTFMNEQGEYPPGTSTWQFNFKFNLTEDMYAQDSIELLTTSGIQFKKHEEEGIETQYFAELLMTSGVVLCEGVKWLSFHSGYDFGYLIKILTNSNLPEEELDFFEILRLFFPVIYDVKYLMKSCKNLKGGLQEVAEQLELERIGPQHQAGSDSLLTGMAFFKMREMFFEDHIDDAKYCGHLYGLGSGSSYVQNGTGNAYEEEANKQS
inactive: saracatinib 0.008 | sotrastaurin -0.044 | alvocidib -0.091 | Tubastatin A 0.004 | [1] -0.035 | defactinib 0.018 | rucaparib 0.051 | [2] 0.104 | encorafenib 0.113 | [3] -0.109

CCAR1 (UniProt Q8IX12)
inactive: saracatinib -0.038 | sotrastaurin -0.027 | alvocidib -0.17 | Tubastatin A -0.001 | [1] -0.039 | defactinib -0.021 | rucaparib 0.026 | [2] 0.086 | encorafenib -0.005 | [3] -0.033

CNN2 (UniProt Q99439)
Sequence of UniProt Q99439 (Q99439 whole entry, looked up): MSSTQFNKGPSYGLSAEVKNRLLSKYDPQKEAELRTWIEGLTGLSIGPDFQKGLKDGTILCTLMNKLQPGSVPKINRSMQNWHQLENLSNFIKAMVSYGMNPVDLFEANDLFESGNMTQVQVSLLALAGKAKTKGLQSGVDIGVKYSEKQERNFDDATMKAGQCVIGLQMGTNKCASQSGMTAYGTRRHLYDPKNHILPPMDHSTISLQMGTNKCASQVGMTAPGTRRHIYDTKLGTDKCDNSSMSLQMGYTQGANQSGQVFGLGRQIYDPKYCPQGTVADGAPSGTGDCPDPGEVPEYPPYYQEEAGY
inactive: saracatinib 0.004 | sotrastaurin -0.161 | alvocidib -0.024 | Tubastatin A 0 | [1] -0.003 | defactinib -0.087 | rucaparib -0.008 | [2] -0.077 | encorafenib 0.023 | [3] 0

CDK13 (UniProt Q14004)
inactive: saracatinib -0.133 | sotrastaurin -0.121 | alvocidib -0.061 | Tubastatin A 0.042 | [1] -0.071 | defactinib -0.01 | rucaparib 0.06 | [2] -0.129 | encorafenib 0.104 | [3] 0.036

CCDC59 (UniProt Q9P031)
Sequence of UniProt Q9P031 (Q9P031 whole entry, looked up): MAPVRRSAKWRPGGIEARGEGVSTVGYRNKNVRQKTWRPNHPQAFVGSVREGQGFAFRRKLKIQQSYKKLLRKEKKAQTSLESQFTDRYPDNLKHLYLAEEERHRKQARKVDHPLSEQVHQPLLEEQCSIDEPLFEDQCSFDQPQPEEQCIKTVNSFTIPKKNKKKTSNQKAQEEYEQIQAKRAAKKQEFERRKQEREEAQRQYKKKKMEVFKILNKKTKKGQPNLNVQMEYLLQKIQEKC
inactive: saracatinib -0.222 | sotrastaurin 0.023 | alvocidib 0.267 | Tubastatin A 0.127 | [1] 0.007 | defactinib 0.309 | rucaparib 0.029 | [2] 0.05 | encorafenib 0.026 | [3] -0.015

CASTOR2 (UniProt A6NHX0)
Sequence of UniProt A6NHX0 (A6NHX0 whole entry, looked up): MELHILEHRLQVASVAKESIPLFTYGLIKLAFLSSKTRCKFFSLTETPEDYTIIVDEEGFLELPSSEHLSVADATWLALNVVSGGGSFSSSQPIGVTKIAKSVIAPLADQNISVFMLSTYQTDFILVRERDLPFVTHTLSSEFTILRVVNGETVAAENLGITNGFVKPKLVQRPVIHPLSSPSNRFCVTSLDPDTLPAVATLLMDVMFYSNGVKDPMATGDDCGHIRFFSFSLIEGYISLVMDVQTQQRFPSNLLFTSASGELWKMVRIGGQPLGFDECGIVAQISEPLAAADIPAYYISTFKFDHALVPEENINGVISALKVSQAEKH
inactive: saracatinib 0.042 | sotrastaurin 0.039 | alvocidib 0.027 | Tubastatin A 0.036 | [1] -0.082 | defactinib -0.092 | rucaparib -0.048 | [2] 0.032 | encorafenib 0.04 | [3] 0

CBS (UniProt P35520)
inactive: saracatinib -0.009 | sotrastaurin 0.011 | alvocidib -0.035 | Tubastatin A -0.069 | [1] -0.021 | defactinib 0.003 | rucaparib -0.061 | [2] -0.03 | encorafenib -0.001 | [3] -0.013

CLPTM1L (UniProt Q96KA5)
inactive: saracatinib 0.11 | sotrastaurin -0.013 | alvocidib 0.008 | Tubastatin A -0.008 | [1] -0.057 | defactinib -0.042 | rucaparib -0.011 | [2] -0.099 | encorafenib 0.021 | [3] 0.043

CNOT1 (UniProt A5YKK6)
inactive: saracatinib -0.025 | sotrastaurin -0.087 | alvocidib -0.051 | Tubastatin A -0.003 | [1] 0.03 | defactinib -0.057 | rucaparib 0.077 | [2] 0.024 | encorafenib 0.074 | [3] -0.031

CHCHD4 isoform 2 (UniProt Q8N4Q1)
inactive: saracatinib 0.277 | sotrastaurin 0.003 | alvocidib -0.14 | Tubastatin A 0.061 | [1] 0.199 | defactinib -0.049 | rucaparib -0.007 | [2] 0.202 | encorafenib -0.046 | [3] -0.034

CDK5RAP1 (UniProt Q96SZ6)
active: Tubastatin A -0.238
inactive: saracatinib 0.192 | sotrastaurin 0.072 | alvocidib -0.077 | [1] 0.044 | defactinib 0.022 | rucaparib 0.035 | [2] 0.057 | encorafenib 0.053 | [3] -0.048

CCM2 isoform 2 (UniProt Q9BSQ5)
Sequence of UniProt Q9BSQ5 (Q9BSQ5 whole entry, looked up): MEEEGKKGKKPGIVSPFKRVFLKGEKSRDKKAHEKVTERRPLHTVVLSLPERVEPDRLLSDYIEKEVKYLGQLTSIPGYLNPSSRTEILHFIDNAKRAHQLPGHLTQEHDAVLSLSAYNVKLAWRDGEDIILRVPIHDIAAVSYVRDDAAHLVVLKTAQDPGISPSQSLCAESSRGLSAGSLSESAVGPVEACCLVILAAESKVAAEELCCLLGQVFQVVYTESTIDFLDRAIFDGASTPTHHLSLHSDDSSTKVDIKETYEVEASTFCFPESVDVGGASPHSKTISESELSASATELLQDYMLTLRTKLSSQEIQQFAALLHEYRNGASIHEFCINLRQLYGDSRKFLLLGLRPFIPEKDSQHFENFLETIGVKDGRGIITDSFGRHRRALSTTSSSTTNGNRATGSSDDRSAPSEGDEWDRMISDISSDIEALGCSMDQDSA
inactive: saracatinib -0.01 | sotrastaurin 0.056 | alvocidib -0.022 | Tubastatin A 0.073 | [1] -0.061 | defactinib -0.107 | rucaparib 0.03 | [2] 0.087 | encorafenib 0.118 | [3] -0.033

COPS4 (UniProt Q9BT78)
inactive: saracatinib 0.028 | sotrastaurin 0.008 | alvocidib -0.071 | Tubastatin A -0.011 | [1] -0.005 | defactinib -0.015 | rucaparib 0.004 | [2] -0.006 | encorafenib -0.001 | [3] -0.007
